Data: the supplement of paper PMC12339681
Where a name gives a salt, the structure may show the parent alone.

test system: PBMC-derived induced microglia-like cells (piMGLC); experiment: synaptosome phagocytic index relative to DMSO control (fraction of DMSO); higher = more phagocytosis; settings: concentration: 10 uM (2 uM for compounds listed in Table S2); pretreatment time: 24 h; assay time: 3 h
Description: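 PBMC-derived induced microglia-like cells (piMGLCs) in 96-well plates were pretreated for 24 h with CNS-penetrant library compounds (MedChemExpress HY-L028), mostly at 10 uM; Table S2 lists 9 compounds at 2 uM. pHrodo-Red-labelled human iPSC-neuron synaptosomes (3 ug/well) were then added for 3 h, and cells were fixed and imaged by confocal microscopy. Phagocytic index (synaptosome area / cell count, CellProfiler) is a mean over 3 replicate wells on different plates, normalized to the DMSO control. Compounds leaving <10% of DMSO cell count were marked toxic and given no value.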

Structure (SMILES)	synaptosome phagocytic index
CN(C)CCC[C@@]1(c2ccc(F)cc2)OCc2cc(C#N)ccc21 [Escitalopram_(oxalate)]	0.946
COc1cc2ncnc(Nc3ccc(F)c(Cl)c3)c2cc1NC(=O)/C=C/CN1CCCCC1 [Dacomitinib]	1.26
O=C(c1ccccc1)c1ccc2n1CCC2C(=O)O (stereo not given) [Ketorolac_(tromethamine_salt)]	0.874
Cc1cccc(C)c1OCC(=O)N[C@@H](Cc1ccccc1)[C@@H](O)C[C@H](Cc1ccccc1)NC(=O)[C@H](C(C)C)N1CCCNC1=O [Lopinavir]	0.253
NC(=O)N1c2ccccc2CC(=O)c2ccccc21 [Oxcarbazepine]	0.693
CN1C[C@@H]2[C@H](C1)[C@H]2CN(Cc1ccc(F)c(Cl)c1)C(=O)c1cn(C)cn1	0.691
Cc1nc2n(c(=O)c1CCN1CCC(c3noc4cc(F)ccc34)CC1)CCCC2O (stereo not given) [Paliperidone]	0.852
CCC(C)C(N)C(=O)NCCN1CCOCC1 (stereo not given) [LM11A-31_(dihydrochloride)]	0.844
O=c1c(-c2ccc(O)cc2)coc2cc(O)ccc12 [Daidzein]	0.94
CCc1cc(C(N)=S)ccn1 [Ethionamide]	0.996
CCN(CC)CC(=O)Nc1c(C)cccc1C [Lidocaine_(hydrochloride)]	0.925
Cc1ccccc1C(OCCN(C)C)c1ccccc1 (stereo not given) [Orphenadrine_(citrate)]	1.23
COc1cc(C(C)=O)ccc1OCCCN1CCC(c2noc3cc(F)ccc23)CC1 [Iloperidone]	0.853
CS(=O)(=O)c1ccc(C2=C(c3ccccc3)C(=O)OC2)cc1 [Rofecoxib]	1.08
CCOc1nc2cccc(C(=O)O)c2n1Cc1ccc(-c2ccccc2-c2nnn[nH]2)cc1 [Candesartan]	1.1
NC(=O)c1ccc(I)c([N+](=O)[O-])c1 [Iniparib]	0.96
OCCOCCN1CCN(C(c2ccccc2)c2ccc(Cl)cc2)CC1 (stereo not given) [Hydroxyzine_(dihydrochloride)]	0.957
Cc1nc(N)nc(N)c1-c1ccc(Cl)c(Cl)c1 [Metoprine]	1.25
CC(C)NCC(O)COc1cccc2ccccc12 (stereo not given) [Propranolol_(hydrochloride)]	1.1
Cc1cn([C@H]2C=C[C@@H](CO)O2)c(=O)[nH]c1=O [Stavudine]	0.555

Structure (SMILES)	synaptosome phagocytic index
O=c1ncn2nc(Sc3ccc(F)cc3F)ccc2c1-c1c(Cl)cccc1Cl [Neflamapimod]	0.984
CO/N=C(\C(=O)N[C@@H]1C(=O)N2C(C(=O)O)=C(COC(C)=O)CS[C@H]12)c1csc(N)n1 [Cefotaxime_(sodium_salt)]	0.951
CN(C)C(=N)NC(=N)N [Metformin]	1.28
CCc1cc(F)c2nc(N3CCC(NC4CCOCC4)CC3)c(-c3nc(C)no3)c(C)c2c1	1.21
CC1=C(/C=C/C(C)=C/C=C/C(C)=C/C(=O)O)C(C)(C)CCC1 [Retinoic_acid]	0.339
CN1C(=O)C(Cc2c[nH]c3ccccc23)NC1=S (stereo not given) [Necrostatin-1]	0.88
CC(C)[C@H](NC(=O)c1ccc2ccccc2n1)C(=O)N[C@@H](CC(=O)O)C(=O)COc1c(F)cccc1F	1.14
CN(CCOc1ccc(CC2SC(=O)NC2=O)cc1)c1ccccn1 (stereo not given) [Rosiglitazone]	1.19
CS(=O)(=O)c1ccc(C(=O)Nc2ccc(Cl)c(-c3ccccn3)c2)c(Cl)c1 [Vismodegib]	0.948
COC(=O)/C=C/c1ccc(O)c(OC)c1 [Ferulic_acid_methyl_ester]	0.783
CC(=O)Oc1ccccc1C(=O)O [Aspirin]	0.579
C[N+]1([O-])CCN(C2=Nc3cc(Cl)ccc3Nc3ccccc32)CC1 [Clozapine_N-oxide_(dihydrochloride)]	0.606
Cn1cnc2c(F)c(Nc3ccc(Br)cc3Cl)c(C(=O)NOCCO)cc21 [Selumetinib]	0.811
Fc1ccc(-c2ccc3c(c2)[nH]c2ccncc23)cn1	0.711
CN(C)CCOc1ccc(-c2nc(-c3ccncc3)c(-c3ccc4c(c3)CC/C4=N\O)[nH]2)cc1	0.684
CCc1cc2c(cc1N1CCC(N3CCOCC3)CC1)C(C)(C)c1[nH]c3cc(C#N)ccc3c1C2=O [Alectinib_(Hydrochloride)]	0.192
Cc1ccc(Nc2nccc(N(C)c3ccc4c(C)n(C)nc4c3)n2)cc1S(N)(=O)=O [Pazopanib_(Hydrochloride)]	0.523
CN(C)C(=O)c1cc2cnc(Nc3ccc(N4CCNCC4)cn3)nc2n1C1CCCC1 [Ribociclib]	0.78
O=C(CCCCCCC(=O)Nc1ccccc1)NO [Vorinostat]	0.0904
Cc1ccc(N2CCN(Cc3nc4ccccc4[nH]3)CC2)cc1C	1.03
